# According to publication PMC5540273 (PLoS ONE, 2017):
# Values joined by “and” are separate entries in the source; they are usually repeats but may differ in a detail not shown here. Equal entries are not always repeated. Where two headings read alike, the source gives them in different places.
# Columns and labels:
# FLT3-autoinhibited = conditions: concentration: 1 μM, replicates: in singlicate, n = 1
# FLT3 = conditions: concentration: 1 μM, replicates: in singlicate, n = 1
# FLT4 = conditions: concentration: 1 μM, replicates: in singlicate, n = 1
# FRK = conditions: concentration: 1 μM, replicates: in singlicate; n = 1
# FYN = conditions: concentration: 1 μM, replicates: in singlicate, n = 1
# GAK = conditions: concentration: 1 μM, replicates: in singlicate, n = 1
# GCN2(Kin.Dom.2,S808G) = tested on: T1, GCN2(Kin.Dom.2,S808G); conditions: concentration: 1 μM, replicates: in singlicate; n = 1
# T1 construct: gene EIF2AK4
# GRK1 = conditions: concentration: 1 μM, replicates: in singlicate, n = 1
# GRK2 = tested on: T2, GRK2; conditions: concentration: 1 μM, replicates: in singlicate, n = 1
# T2 construct: gene ADRBK1
# GRK3 = tested on: T3, GRK3; conditions: concentration: 1 μM, replicates: in singlicate, n = 1
# T3 construct: gene ADRBK2
# GRK4 = conditions: concentration: 1 μM, replicates: in singlicate, n = 1
# GRK7 = conditions: concentration: 1 μM, replicates: in singlicate, n = 1
# GSK3A = conditions: concentration: 1 μM, replicates: in singlicate; n = 1
# GSK3B = conditions: concentration: 1 μM, replicates: in singlicate, n = 1
# HASPIN = tested on: T4, HASPIN; conditions: concentration: 1 μM, replicates: in singlicate, n = 1
# T4 construct: gene GSG2
# HCK = conditions: concentration: 1 μM, replicates: in singlicate; n = 1
# HIPK1 = conditions: concentration: 1 μM, replicates: in singlicate, n = 1
# HIPK2 = conditions: concentration: 1 μM, replicates: in singlicate, n = 1
# HIPK3 = conditions: concentration: 1 μM, replicates: in singlicate, n = 1
# HIPK4 = conditions: concentration: 1 μM, replicates: in singlicate, n = 1
# 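Note: KINOMEscan kinase panel screen.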
compound,measurement,setting,value
O=C(NOCC1CC1)c1ccc(F)c(F)c1Nc1ccc(I)cc1Cl,%Inh,FLT3-autoinhibited,0%
same,%Inh,FLT3,0%
same,%Inh,FLT4,1%
same,%Inh,FRK,0%
same,%Inh,FYN,0%
same,%Inh,GAK,0%
same,%Inh,"GCN2(Kin.Dom.2,S808G)",0%
same,%Inh,GRK1,0%
same,%Inh,GRK2,0%
same,%Inh,GRK3,0%
same,%Inh,GRK4,0%
same,%Inh,GRK7,0%
same,%Inh,GSK3A,0%
same,%Inh,GSK3B,0%
same,%Inh,HASPIN,30%
same,%Inh,HCK,0%
same,%Inh,HIPK1,0%
same,%Inh,HIPK2,0%
same,%Inh,HIPK3,0%
same,%Inh,HIPK4,0%
NS(=O)(=O)c1cccc(-c2ccc3ncc(N4CCOCC4)nc3c2)c1 [GSK1535721],%Inh,FLT3-autoinhibited,12%
same,%Inh,FLT3,0%
same,%Inh,FLT4,12%
same,%Inh,FRK,11%
same,%Inh,FYN,16%
same,%Inh,GAK,15%
same,%Inh,"GCN2(Kin.Dom.2,S808G)",0%
same,%Inh,GRK1,3%
same,%Inh,GRK2,0%
same,%Inh,GRK3,30%
same,%Inh,GRK4,0%
same,%Inh,GRK7,0%
same,%Inh,GSK3A,19%
same,%Inh,GSK3B,0%
same,%Inh,HASPIN,36%
same,%Inh,HCK,0%
same,%Inh,HIPK1,10%
same,%Inh,HIPK2,0%
same,%Inh,HIPK3,1%
same,%Inh,HIPK4,0%
COc1cc2ncn(-c3cc(OCc4sccc4Cl)c(C(N)=O)s3)c2cc1OC [GSK448459],%Inh,FLT3-autoinhibited,0%
same,%Inh,FLT3,31%
same,%Inh,FLT4,67%
same,%Inh,FRK,10%
same,%Inh,FYN,15%
same,%Inh,GAK,86%
same,%Inh,"GCN2(Kin.Dom.2,S808G)",7%
same,%Inh,GRK1,0%
same,%Inh,GRK2,0%
same,%Inh,GRK3,33%
same,%Inh,GRK4,30%
same,%Inh,GRK7,0%
same,%Inh,GSK3A,0%
same,%Inh,GSK3B,6%
same,%Inh,HASPIN,5%
same,%Inh,HCK,0%
same,%Inh,HIPK1,44%
same,%Inh,HIPK2,28%
same,%Inh,HIPK3,23%
same,%Inh,HIPK4,69%
COc1cc2c(cc1OCCN1CCN(C)CC1)ncc1c3ccc(C#N)cc3[nH]c21,%Inh,FLT3-autoinhibited,97.4%
same,%Inh,FLT3,98.6%
same,%Inh,FLT4,0%
same,%Inh,FRK,2%
same,%Inh,FYN,25%
same,%Inh,GAK,99.6%
same,%Inh,"GCN2(Kin.Dom.2,S808G)",90.8%
same,%Inh,GRK1,32%
same,%Inh,GRK2,0%
same,%Inh,GRK3,0%
same,%Inh,GRK4,0%
same,%Inh,GRK7,0%
same,%Inh,GSK3A,0%
same,%Inh,GSK3B,0%
same,%Inh,HASPIN,76%
same,%Inh,HCK,0%
same,%Inh,HIPK1,97.6%
same,%Inh,HIPK2,100%
same,%Inh,HIPK3,96%
same,%Inh,HIPK4,55%
CCc1nc(-c2cccc(C)c2)c(-c2ccnc(NCc3ccccc3)c2)s1,%Inh,FLT3-autoinhibited,18%
same,%Inh,FLT3,0%
same,%Inh,FLT4,0%
same,%Inh,FRK,0%
same,%Inh,FYN,0%
same,%Inh,GAK,11%
same,%Inh,"GCN2(Kin.Dom.2,S808G)",11%
same,%Inh,GRK1,9%
same,%Inh,GRK2,0%
same,%Inh,GRK3,6%
same,%Inh,GRK4,9%
same,%Inh,GRK7,0%
same,%Inh,GSK3A,12%
same,%Inh,GSK3B,0%
same,%Inh,HASPIN,41%
same,%Inh,HCK,5%
same,%Inh,HIPK1,21%
same,%Inh,HIPK2,0%
same,%Inh,HIPK3,0%
same,%Inh,HIPK4,7%
NCC(NC(=O)c1cc(-c2cn[nH]c2)c(-c2ccnc3[nH]ccc23)s1)c1ccccc1.O=C(O)C(F)(F)F.O=C(O)C(F)(F)F (stereo not shown) [GSK1325775],%Inh,FLT3-autoinhibited,21%
same,%Inh,FLT3,69%
same,%Inh,FLT4,14%
same,%Inh,FRK,0%
same,%Inh,FYN,25%
same,%Inh,GAK,91.9%
same,%Inh,"GCN2(Kin.Dom.2,S808G)",99.1%
same,%Inh,GRK1,35%
same,%Inh,GRK2,70%
same,%Inh,GRK3,76%
same,%Inh,GRK4,64%
same,%Inh,GRK7,51%
same,%Inh,GSK3A,38%
same,%Inh,GSK3B,48%
same,%Inh,HASPIN,84%
same,%Inh,HCK,0%
same,%Inh,HIPK1,88%
same,%Inh,HIPK2,96.7%
same,%Inh,HIPK3,98.4%
same,%Inh,HIPK4,94.8%
Fc1ccc(-c2nn3c(OCC(F)(F)F)cccc3c2-c2ccncc2)cc1 [GW514784],%Inh,FLT3-autoinhibited,0%
same,%Inh,FLT3,4%
same,%Inh,FLT4,0%
same,%Inh,FRK,5%
same,%Inh,FYN,0%
same,%Inh,GAK,85%
same,%Inh,"GCN2(Kin.Dom.2,S808G)",0%
same,%Inh,GRK1,0%
same,%Inh,GRK2,0%
same,%Inh,GRK3,45%
same,%Inh,GRK4,0%
same,%Inh,GRK7,0%
same,%Inh,GSK3A,10%
same,%Inh,GSK3B,0%
same,%Inh,HASPIN,67%
same,%Inh,HCK,0%
same,%Inh,HIPK1,0%
same,%Inh,HIPK2,0%
same,%Inh,HIPK3,5%
same,%Inh,HIPK4,0%
NCCNS(=O)(=O)c1ccc(-c2ccnc3[nH]ccc23)cc1 [GSK977617],%Inh,FLT3-autoinhibited; 1 µM,27% and 39%
same,%Inh,FLT3; 1 µM,87% and 73%
same,%Inh,FLT4; 1 µM,48% and 21%
same,%Inh,FRK,0%
same,%Inh,FYN; 1 µM,25% and 16%
same,%Inh,GAK; 1 µM,46% and 19%
same,%Inh,"GCN2(Kin.Dom.2,S808G)",0%
same,%Inh,GRK1; 1 µM,75% and 52%
same,%Inh,GRK2; 1 µM,4% and 0%
same,%Inh,GRK3; 1 µM,12% and 36%
same,%Inh,GRK4; 1 µM,69% and 37%
same,%Inh,GRK7; 1 µM,92.1% and 90.1%
same,%Inh,GSK3A,0%
same,%Inh,GSK3B; 1 µM,0% and 10%
same,%Inh,HASPIN; 1 µM,95.3% and 86%
same,%Inh,HCK,0%
same,%Inh,HIPK1; 1 µM,95.6% and 94.2%
same,%Inh,HIPK2; 1 µM,96% and 89%
same,%Inh,HIPK3; 1 µM,97.4% and 95.9%
same,%Inh,HIPK4; 1 µM,77% and 64%
